Test results reported in PMC7819943, “Rice protein-binding microarrays: a tool to detect cis-acting elements near promoter regions in rice”.
The full ranking holds about 68,000 sequences; the median of “fluorescence intensity (a.u.)” is about 9,100, and the highest 2% start at about 16,000. What follows is part of a selection rich in the highest values, with near analogues and random picks from the rest.

Molecular target: OsWRKY34 (Oryza sativa, UniProt Q0JBA9 1-250)
Assay: protein-binding microarray (RPBM); PBS, 2% BSA, 51.3 ng/ul salmon testes DNA, 50 uM zinc acetate, 200 nM TF, 25 C, 1 h; high values mean tight binding
Conditions: protein: recombinant; tags: N-terminal polyhistidine and DsRed monomer fusion (pET32a); label: CyDye5-dUTP incorporated in the synthesized complementary strand; 3' TTTTT single-stranded linker to array surface; dsDNA, one strand shown
Summary of the method: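 Binding signal here means per-feature fluorescence intensity in arbitrary units. The values were read on an Axon 4000B scanner after a custom Agilent array, double-stranded by primer extension with Cy5-dUTP, was incubated with 200 nM protein at 25 °C for 1 h in PBS with 2% BSA, salmon testes DNA and 50 µM zinc acetate, then washed. The proteins were transcription factors with an N-terminal polyhistidine tag and DsRed, expressed in E. coli BL21-CodonPlus and purified on Ni–NTA.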

Chain of OsWRKY34 (Q0JBA9 entry or part of it): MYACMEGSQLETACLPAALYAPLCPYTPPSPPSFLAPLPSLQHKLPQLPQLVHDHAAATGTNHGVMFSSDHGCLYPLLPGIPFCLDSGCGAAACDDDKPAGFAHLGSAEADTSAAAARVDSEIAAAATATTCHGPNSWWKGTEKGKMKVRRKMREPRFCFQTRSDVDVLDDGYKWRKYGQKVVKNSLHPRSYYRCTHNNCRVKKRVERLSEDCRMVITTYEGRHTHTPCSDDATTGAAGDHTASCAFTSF

Point of comparison: “CCAATCTAGCATTTAAATAGCCCATATTTGTCTAATTTCTCGGAGTCACCTAGTGCAG”, binding signal 8400 fluorescence intensity (a.u.). Against it:
- TAGCTCCAGTATTAATTTCTTTCCATCCTCCATTTTCTTGCGGAGTCACCTAGTGCAG — higher, 9120 fluorescence intensity (a.u.)
- CAACAGACTCTTCCCCTTCGCTCGCTCGCCTCCTCTTTCCCGGAGTCACCTAGTGCAG — lower, 8220 fluorescence intensity (a.u.)
- TCTTTCTTCCATTGCACCTAGCTTTCATCTTCTTCTCTTCCGGAGTCACCTAGTGCAG — higher, 14200 fluorescence intensity (a.u.)
- TACATCCCTTGCCATCTCCATCGCCGGCTTCCTCGCCATTCGGAGTCACCTAGTGCAG — higher, 17100 fluorescence intensity (a.u.)
- CCATTCTTTCATCTCGCTTCACCTCATCGCCATTGCCATCCGGAGTCACCTAGTGCAG — higher, 8810 fluorescence intensity (a.u.)
- CTAGCTTCGCCATCCACATTCTTCTTGCTTCTTGCTCCTCCGGAGTCACCTAGTGCAG — higher, 12700 fluorescence intensity (a.u.)
- CCTTCACCTCCTTGCAAGTTCCATTCTTTCATCTCGCTTCCGGAGTCACCTAGTGCAG — higher, 16500 fluorescence intensity (a.u.)
- ATCCATCCATCTATTCGCTTCCCTTTCCTTGCACCTCTGCCGGAGTCACCTAGTGCAG — higher, 9050 fluorescence intensity (a.u.)
- TTTGTCAATTGATGTATACATATGTGCTTTGTGTTCCTACCGGAGTCACCTAGTGCAG — higher, 11100 fluorescence intensity (a.u.)
- CTGATTCGAACGCAGCCATAGTCACTCTTTCACTCTCACTCGGAGTCACCTAGTGCAG — higher, 11000 fluorescence intensity (a.u.)
- GTAAATCCGCTCCAATTGACTCTACCAACCCACCCGTGCTCGGAGTCACCTAGTGCAG — higher, 9420 fluorescence intensity (a.u.)
- AATTTGTGTGTAATTTTTTAGGATTTGTGATGTATTTGATCGGAGTCACCTAGTGCAG — higher, 9210 fluorescence intensity (a.u.)
- CCACACTTGCCCGCTACCCACTCTGATCTATCTCCACTGTCGGAGTCACCTAGTGCAG — higher, 9630 fluorescence intensity (a.u.)
- TCTCCTCCCTCGTTTCTCCTGACACGCTCTCATCCTACAACGGAGTCACCTAGTGCAG — higher, 8660 fluorescence intensity (a.u.)
- GCAATTTGCCTCTTTGTTCCTCATAGTCCAGACACAATTCCGGAGTCACCTAGTGCAG — higher, 9840 fluorescence intensity (a.u.)
- TTATCACAGATTCACAGTCCTTTGCCTTCATAAACACCTCCGGAGTCACCTAGTGCAG — higher, 65500 fluorescence intensity (a.u.)
- TCAGTCGCTTCCTCTCTTTATTATCACAGATTCACAGTCCCGGAGTCACCTAGTGCAG — lower, 8370 fluorescence intensity (a.u.)
- AACTTTTTCATGTCACTTCACTTTTTTTTGTTAGCAGCCTCGGAGTCACCTAGTGCAG — higher, 11200 fluorescence intensity (a.u.)
- TGAACACACGCACGCAAACCCTACCTCCATGAGTATCTTCCGGAGTCACCTAGTGCAG — higher, 10500 fluorescence intensity (a.u.)
- TTAAATAAGACAAATGGTCAAACATGTGCTAAAAAGTCAACGGAGTCACCTAGTGCAG — higher, 10600 fluorescence intensity (a.u.)
- TAATGGAAAAAATTGTTTAAAAAAGGTCAAATAGTAAAAACGGAGTCACCTAGTGCAG — higher, 58800 fluorescence intensity (a.u.)
- CATTGATTTTTTTTCTGTTTTCATGATCAATTTTTTTTCTCGGAGTCACCTAGTGCAG — higher, 11100 fluorescence intensity (a.u.)
- GTTTCCATTTCTGTTATTTTTTATTTCAAATTTCATTCTTCGGAGTCACCTAGTGCAG — higher, 11800 fluorescence intensity (a.u.)
- CTAATTGTTTTTTTAAATAGTGTTTTGTTTTATTGAAAACCGGAGTCACCTAGTGCAG — higher, 9040 fluorescence intensity (a.u.)
- AAAGGAATGGCCCAAATAAACAAGTTTTTTCCTAAAATAACGGAGTCACCTAGTGCAG — higher, 63000 fluorescence intensity (a.u.)
- AAATTTAAAGTAATTTGACTTTGAAAGTCAAAACTTGTAACGGAGTCACCTAGTGCAG — higher, 8600 fluorescence intensity (a.u.)
- TTGATTCCGTGTCGCATATCTGTCTTAATTTCGTGGAAGGCGGAGTCACCTAGTGCAG — higher, 9570 fluorescence intensity (a.u.)
- AATTTATGGAGATCATTTTTTTTCTGTTTCAAAGGAAAAACGGAGTCACCTAGTGCAG — higher, 19200 fluorescence intensity (a.u.)
- CGTCTTTTCTCCTTGTCTTGCTAGCCATATCAACGGAAGGCGGAGTCACCTAGTGCAG — lower, 8080 fluorescence intensity (a.u.)
- GTCAAGAATGTGCTAAAAAGTCAACGGTGTCAAACAGTTTCGGAGTCACCTAGTGCAG — higher, 10600 fluorescence intensity (a.u.)
- TGTCTTAATTTCGTGGAAGGCCATAGCGGAGAGATCAAAACGGAGTCACCTAGTGCAG — higher, 17400 fluorescence intensity (a.u.)
- CTTCTTATCTCCCATATCTTAGGGTGTGTTTCGTTTTATGCGGAGTCACCTAGTGCAG — lower, 8050 fluorescence intensity (a.u.)
- GCCTATCCACAACATCGTCGCAGGCCTTCTTTTTCCCTCGCGGAGTCACCTAGTGCAG — lower, 8320 fluorescence intensity (a.u.)
- ACAGCGGTTTTGGTTGACGTAGTGCCTATGTGGCGTTGACCGGAGTCACCTAGTGCAG — higher, 11700 fluorescence intensity (a.u.)
- GATTTAGCCAGTATAATTTGGCTTCTTACCTATCCATTTTCGGAGTCACCTAGTGCAG — higher, 9130 fluorescence intensity (a.u.)
- ATGGTGGGTCTTTTGCTTCTATCTTCTTCTATGCATGAAACGGAGTCACCTAGTGCAG — higher, 10400 fluorescence intensity (a.u.)
- TTGTTAATGCTAATTTTATCAACATGTGCTTTTCTTTTTACGGAGTCACCTAGTGCAG — higher, 9500 fluorescence intensity (a.u.)
- CGCGAGACAATCTAGCCGTTCTTCATTTTTTTCGCTTTCCCGGAGTCACCTAGTGCAG — higher, 9240 fluorescence intensity (a.u.)
- ACTGTGATACATTCTACATAATTTATTCATTTATTTGCATCGGAGTCACCTAGTGCAG — higher, 8900 fluorescence intensity (a.u.)
- CATTAATTCCAACATATAGTACTCCGCCATTTTGACTCGCCGGAGTCACCTAGTGCAG — higher, 8640 fluorescence intensity (a.u.)
- AATGTTATTACTATGCCTGGAACGTCACTTATGTATGTCTCGGAGTCACCTAGTGCAG — higher, 10500 fluorescence intensity (a.u.)
- GATCATCTGGTGGTGTGTTCTACGGGTTGCAGCTTCTTTCCGGAGTCACCTAGTGCAG — higher, 10600 fluorescence intensity (a.u.)
- ATTGCCGTTTATATTTGGTCAAATTTAAACGTTTTCTTTTCGGAGTCACCTAGTGCAG — lower, 8020 fluorescence intensity (a.u.)
- TTGCCTTGCCAGTCAGTGCTCGAGTTCGTCTCGCTCTCCGCGGAGTCACCTAGTGCAG — higher, 8730 fluorescence intensity (a.u.)
- GCCGAGCCCCATCTTCTGCTGCGACCCCGTAGCGCTCAACCGGAGTCACCTAGTGCAG — higher, 9240 fluorescence intensity (a.u.)
- GCCCCGAGCCGAGACCGCTGGATAATGCAGCGCTTCTTACCGGAGTCACCTAGTGCAG — higher, 20100 fluorescence intensity (a.u.)
- GACCGCCGCCGCTTGAGCTGACCTGACCCCGAGCCGAGCCCGGAGTCACCTAGTGCAG — lower, 8250 fluorescence intensity (a.u.)
- AGTCAGTGGGTAAATTCTTTAAAAACTCCTATGTTTTTTCCGGAGTCACCTAGTGCAG — higher, 9550 fluorescence intensity (a.u.)
- AACAAGGGAGGGAGGGGCGGCGATCTCCATCTGGCGAGCACGGAGTCACCTAGTGCAG — higher, 10900 fluorescence intensity (a.u.)
- GCTTGGTCCATACCTTGTTTTCCTATCATCCACTGTCAATCGGAGTCACCTAGTGCAG — higher, 9390 fluorescence intensity (a.u.)
- CGCCTCGACGGGTTTGGATCTCGGGGTGGGATTAGAGGGGCGGAGTCACCTAGTGCAG — higher, 12900 fluorescence intensity (a.u.)
- GGGCGGGTTTGGATTTTTATTTGGTTTTCCTATGGAGTCCCGGAGTCACCTAGTGCAG — higher, 17800 fluorescence intensity (a.u.)
- ATTGGGGCGGCGGTGGCGGGCTAGGGTTTCGTAGATTCGACGGAGTCACCTAGTGCAG — higher, 9960 fluorescence intensity (a.u.)
- CTGATTTGCGGGTTCCACATGGATTTTATTTTTTTGTTTCCGGAGTCACCTAGTGCAG — higher, 11400 fluorescence intensity (a.u.)
- ACGATCAGTGTCATCACAGGGCGGCGGGGTTCCTATCCATCGGAGTCACCTAGTGCAG — higher, 13200 fluorescence intensity (a.u.)
- GCGGCGGGGTTCCTATCCATGGTTTTTTCGGGCTTGTCCACGGAGTCACCTAGTGCAG — higher, 18900 fluorescence intensity (a.u.)
- AGGGATAGATTGGCTTAGGGGCGGGTGGGTCTAGAGATTTCGGAGTCACCTAGTGCAG — higher, 27000 fluorescence intensity (a.u.)
- GGGGCTAGGGTTTGGGTGGGATCTCAGCCGTCGGATCTGACGGAGTCACCTAGTGCAG — higher, 17000 fluorescence intensity (a.u.)
- ACATTGGGTTGGAGTGGATTATTTTTTTCCTTTGTTTTCCCGGAGTCACCTAGTGCAG — higher, 14200 fluorescence intensity (a.u.)
- GGATTCGGAGGCGGGTGGGAGTGGGAGAGTGAGAGGGGCTCGGAGTCACCTAGTGCAG — higher, 16200 fluorescence intensity (a.u.)
- GCGGCGGTGGTTAGGGTTTGGGGCTCGTCGGCGTCGGCGACGGAGTCACCTAGTGCAG — higher, 10900 fluorescence intensity (a.u.)
